Our source for the outcome and Potency values is PubChem BioAssay (Tox21).

“And” between values parts separate entries of the source, which are not always exact repeats. Equal values may be shown once. Results filed as inconclusive are left out. Some compounds were tested as several samples or in several runs, with calls that do not always agree. The source made the active and inactive calls. Unless noted, calls follow the shape of the dose curve; as a rule, active = well fitted curve in the direction sought with a large enough effect in the repeat runs; inconclusive = weak or mixed curves; inactive = no such curve, though single readings can be large; an effect the other way counts as inactive or inconclusive.

The target in assay [1] is Thyrotropin-releasing hormone receptor (Homo sapiens) (UniProt P34981). The assay is described as follows: qHTS assay to identify small molecule agonists of the thyrotropin-releasing hormone receptor (TRHR) signaling pathway (AID 1346891; calls by dose curve; also: series mostly up to about 58 µM). The essentials:
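HEK293 cells expressing TRHR plated 18 h at 37 C/5% CO2, calcium dye-loaded 2 h at 37 C, then compound added (agonist mode); kinetic calcium fluorescence read 3 min at 1 s intervals; 15 concentrations in triplicate.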
For orientation: In qHTS, concentration-response curves come from the screen itself.

Assay [2] can be described thus: Human pregnane X receptor (PXR) small molecule agonists, qHTS cell viability counter screen (AID 1346977). Also: nearly all actives have a fitted effect of over 50% in size. The essentials: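 PXR-Luc HepG2 cells (2,000/well, 5% charcoal-stripped FBS) preincubated 5 hr, then exposed to compounds 24 hr at 37 C. Viability read in the same wells by CellTiter-Fluor fluorescence, reagent added at 23 hr, 1 hr incubation.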
The nature of assay [3]: Caspase-3/7 induction in HepG2 cells by small molecules, qHTS assay (AID 1346978). Also: nearly all actives have a fitted effect of over 15% in size. The essentials: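 Wild-type HepG2 cells, 2,000/well, settled 5 hr at 37 C and 5% CO2, then compound-treated for 17 hr; caspase-3/7 activity read by luminescent Caspase-Glo 3/7 after 30 min at room temperature.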
Assay [4] in a line: Caspase-3/7 induction in CHO-K1 cells by small molecules, qHTS cell viability counter screen (AID 1346979). Also: nearly all actives have a fitted effect of over 35% in size. The procedure, abridged: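 Wild-type CHO-K1 cells (1,500/well) treated with compound after 5 h plating; after 16 h at 37C, viability read as CellTiter-Fluor fluorescence following 1 h reagent incubation, in the same wells as the caspase read.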
Assay [5] can be described thus: Caspase-3/7 induction in CHO-K1 cells by small molecules, qHTS assay (AID 1346980). Also: nearly all actives have a fitted effect of over 15% in size. The procedure, abridged:
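Wild-type CHO-K1 cells exposed to compounds for 17hr at 37 C, 5% CO2. Caspase-3/7 activity then measured by Caspase-Glo 3/7 luminescence after 30min at room temperature.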

A short description of assay [6]: Caspase-3/7 induction in HepG2 cells by small molecules, qHTS cell viability counter screen (AID 1346981). Also: series mostly up to about 92 µM; nearly all actives have a fitted effect of over 30% in size. The essentials:
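After a 5-hr attachment period at 37 C and 5% CO2, wild-type HepG2 cells received compounds in DMSO. Sixteen hours later CellTiter-Fluor was dispensed and the fluorescent signal quantified after a further hour.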

Assay [7] deals with Nuclear receptor subfamily 1 group I member 2 (Homo sapiens) (UniProt O75469). The assay can be described thus: Human pregnane X receptor (PXR) small molecule agonists, qHTS assay (AID 1346982). Also: nearly all actives have a fitted effect of over 35% in size. Also: potency is read from the fitted curve at half-maximal effect. The essentials:
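Tox21 qHTS; PXR-Luc HepG2; compounds pinned from DMSO; 24 hr, 37 C; ONE-Glo luciferase detection, 30 min room temperature.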

Assay [8] addresses Acetylcholinesterase (Homo sapiens) (UniProt P22303). The assay can be described thus: Acetylcholinesterase (AChE) small molecule antagonists: colormetric cell-based qHTS assay (AID 1347395; calls by dose curve; also: nearly all actives have a fitted effect of over 30% in size). The essentials: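 SH-SY5Y cells attached overnight, exposed to compound 30 min at 37 C, then given DTNB/acetylthiocholine; after 90 min at 37 C, colorimetric thiocholine read gives cellular AChE activity.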

The target is the same in assay [9]. The assay is described as follows: Acetylcholinesterase (AChE) small molecule antagonists: enzyme-based qHTS assay (AID 1347397; calls by dose curve; also: nearly all actives have a fitted effect of over 55% in size). Particulars: Potency: AChE enzyme activity inhibition. The essentials:
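In this quantitative HTS, compounds from the Tox21 10K collection were preincubated 30 min at ambient temperature with recombinant human AChE dispensed at 50 mU/mL. Hydrolysis of acetylthiocholine was then followed for 10 min by DTNB colour development.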

Assay [10] shares this target. The assay is described as follows: Acetylcholinesterase (AChE) small molecule antagonists: fluorescence cell-based qHTS assay (AID 1347398; calls by dose curve; also: nearly all actives have a fitted effect of over 50% in size). Particulars: Potency: AChE activity. The essentials:
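Cells (SH-SY5Y) attached overnight, were dosed with compound or DMSO vehicle for 30 min at 37 C, and then incubated 40 min at room temperature with acetylthiocholine and Thiolite Green; green fluorescence indexed AChE activity.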

For assay [11] the target is unchanged. The assay can be described thus: Acetylcholinesterase (AChE) small molecule antagonists: enzyme-based qHTS assay with human liver microsomes (AID 1347399; calls by dose curve; also: nearly all actives have a fitted effect of over 60% in size). Particulars: Potency: qHTS inhibition. The procedure, abridged: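 Recombinant human AChE (50 mU/mL in the enzyme mix) and human liver microsomes (0.25 mg/mL final) were preincubated with compound and NADPH (0.25 mg/mL final) for 30 min at 37 C. Acetylthiocholine/DTNB was then added; thiocholine was read colorimetrically after 10 min at room temperature.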

Assay [12] addresses Cytochrome P450 2D6 (Homo sapiens) (UniProt P10635). The assay is described as follows: Cytochrome P450 Family 2 Subfamily D Member 6 (CYP2D6) small molecule antagonists: luciferase reporter qHTS assay (AID 1671196). Also: series mostly up to about 120 µM; nearly all actives have a fitted effect of over 50% in size. The procedure, abridged:
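Room-temperature luminescent CYP2D6 activity assay: compound preincubated 10 min with enzyme–substrate mix, NADPH-initiated reaction 1 h, detection reagent 20 min before reading.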
Background: In a reporter assay the amount or activity of a reporter protein is the signal.

The target in assay [13] is Cytochrome P450 2C19 (Homo sapiens) (UniProt P33261). The assay can be described thus: Cytochrome P450 Family 2 Subfamily C Member 19 (CYP2C19) small molecule antagonists: luciferase reporter qHTS assay (AID 1671197). Also: nearly all actives have a fitted effect of over 65% in size. Also: potency is read from the fitted curve at half-maximal effect. The essentials: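 Inhibition of CYP2C19 was scored from loss of luminescence in a P450-Glo proluciferin substrate assay, NADPH-started and run 1 h at 37C, with ketoconazole as positive control.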

In assay [14] the target is Cytochrome P450 2C9 (Homo sapiens) (UniProt P11712). The assay is described as follows: Cytochrome P450 Family 2 Subfamily C Member 9 (CYP2C9) small molecule antagonists: luciferase reporter qHTS assay (AID 1671198). Also: nearly all actives have a fitted effect of over 50% in size. Also: potency is read from the fitted curve at half-maximal effect. The procedure, abridged: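 P450-Glo proluciferin substrate with CYP2C9 enzyme; 10 min RT preincubation, then NADPH regeneration 1 h at 37C; luciferin detection reagent 20 min RT, luminescence in relative luminescence units.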

Assay [15] addresses Cytochrome P450 1A2 (Homo sapiens) (UniProt P05177). The assay is described as follows: Cytochrome P450 Family 1 Subfamily A Member 2 (CYP1A2) small molecule antagonists: luciferase reporter qHTS assay (AID 1671199). Also: nearly all actives have a fitted effect of over 50% in size. Also: potency is read from the fitted curve at half-maximal effect. The essentials:
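Room-temperature CYP1A2 reaction with proluciferin substrate: compounds added from DMSO, 10 min preincubation, NADPH regeneration for 1 h. Luciferin detection reagent then added; luminescence recorded as RLU.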

The target of assay [16] is Voltage-gated inwardly rectifying potassium channel KCNH2 (Homo sapiens) (UniProt Q12809). The assay is described as follows: Human Ether-a-go-go-Related Gene (hERG) channel small molecule antagonists: fluorescence cell-based qHTS assay (AID 1671200). The essentials: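 hERG-U2OS cells plated overnight at 37 C, loaded with FluxOR II dye 1 h at RT in dark; after 10 min, thallium stimulus added. Fluorescence (480/540 nm) read kinetically for 2 min at 1 s intervals.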

The target in assay [17] is Cytochrome P450 3A4 (Homo sapiens) (UniProt P08684). The assay can be described thus: Cytochrome P450 Family 3 Subfamily A Member 4 (CYP3A4) small molecule antagonists: luciferase reporter qHTS assay (AID 1671201). The procedure, abridged:
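P450-Glo CYP3A4 luminescent assay: compounds preincubated 10 min at room temperature with enzyme and proluciferin substrate, NADPH regeneration added, 1 h room-temperature reaction, stopped with luciferin detection reagent; luminescence read after 20 min. Ketoconazole positive control.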

Sequence of Cytochrome P450 2C9 (Homo sapiens) (P11712 whole entry, looked up): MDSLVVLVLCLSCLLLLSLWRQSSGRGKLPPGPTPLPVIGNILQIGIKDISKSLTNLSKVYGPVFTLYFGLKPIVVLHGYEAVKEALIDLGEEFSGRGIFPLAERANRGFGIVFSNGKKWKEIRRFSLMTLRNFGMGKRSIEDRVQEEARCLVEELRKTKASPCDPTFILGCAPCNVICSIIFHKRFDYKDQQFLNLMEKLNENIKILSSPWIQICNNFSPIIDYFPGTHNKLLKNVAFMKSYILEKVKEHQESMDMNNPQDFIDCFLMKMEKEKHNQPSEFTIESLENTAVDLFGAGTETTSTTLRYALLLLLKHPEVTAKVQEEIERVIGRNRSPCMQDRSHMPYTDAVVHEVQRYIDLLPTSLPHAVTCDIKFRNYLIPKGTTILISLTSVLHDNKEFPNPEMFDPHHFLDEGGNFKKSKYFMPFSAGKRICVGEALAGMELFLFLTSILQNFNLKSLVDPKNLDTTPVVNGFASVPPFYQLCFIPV
Sequence of Thyrotropin-releasing hormone receptor (Homo sapiens) (P34981 whole entry, looked up): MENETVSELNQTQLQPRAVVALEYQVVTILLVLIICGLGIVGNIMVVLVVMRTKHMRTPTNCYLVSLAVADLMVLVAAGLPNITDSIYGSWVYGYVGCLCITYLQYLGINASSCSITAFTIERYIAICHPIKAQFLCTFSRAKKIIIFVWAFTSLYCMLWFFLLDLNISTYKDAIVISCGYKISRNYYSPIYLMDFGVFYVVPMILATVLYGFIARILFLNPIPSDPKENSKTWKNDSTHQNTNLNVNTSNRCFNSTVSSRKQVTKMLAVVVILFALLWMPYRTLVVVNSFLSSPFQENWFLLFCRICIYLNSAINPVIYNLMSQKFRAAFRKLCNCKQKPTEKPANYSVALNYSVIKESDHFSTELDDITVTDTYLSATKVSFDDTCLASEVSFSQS
Sequence of Cytochrome P450 3A4 (Homo sapiens) (P08684 whole entry, looked up): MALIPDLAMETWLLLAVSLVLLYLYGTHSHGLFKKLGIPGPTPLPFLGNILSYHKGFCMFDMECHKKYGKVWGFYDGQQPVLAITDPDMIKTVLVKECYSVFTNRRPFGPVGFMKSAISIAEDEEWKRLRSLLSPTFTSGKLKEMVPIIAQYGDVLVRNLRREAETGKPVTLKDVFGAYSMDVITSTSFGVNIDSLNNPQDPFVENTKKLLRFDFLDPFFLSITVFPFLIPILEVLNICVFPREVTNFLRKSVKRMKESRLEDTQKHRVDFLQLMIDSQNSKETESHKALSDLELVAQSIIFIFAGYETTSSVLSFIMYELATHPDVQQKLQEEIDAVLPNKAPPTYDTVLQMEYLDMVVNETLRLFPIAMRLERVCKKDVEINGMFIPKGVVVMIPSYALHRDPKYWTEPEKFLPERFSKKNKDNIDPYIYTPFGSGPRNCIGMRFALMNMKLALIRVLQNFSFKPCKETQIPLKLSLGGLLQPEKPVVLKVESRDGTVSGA
Sequence of Acetylcholinesterase (Homo sapiens) (P22303 whole entry, looked up): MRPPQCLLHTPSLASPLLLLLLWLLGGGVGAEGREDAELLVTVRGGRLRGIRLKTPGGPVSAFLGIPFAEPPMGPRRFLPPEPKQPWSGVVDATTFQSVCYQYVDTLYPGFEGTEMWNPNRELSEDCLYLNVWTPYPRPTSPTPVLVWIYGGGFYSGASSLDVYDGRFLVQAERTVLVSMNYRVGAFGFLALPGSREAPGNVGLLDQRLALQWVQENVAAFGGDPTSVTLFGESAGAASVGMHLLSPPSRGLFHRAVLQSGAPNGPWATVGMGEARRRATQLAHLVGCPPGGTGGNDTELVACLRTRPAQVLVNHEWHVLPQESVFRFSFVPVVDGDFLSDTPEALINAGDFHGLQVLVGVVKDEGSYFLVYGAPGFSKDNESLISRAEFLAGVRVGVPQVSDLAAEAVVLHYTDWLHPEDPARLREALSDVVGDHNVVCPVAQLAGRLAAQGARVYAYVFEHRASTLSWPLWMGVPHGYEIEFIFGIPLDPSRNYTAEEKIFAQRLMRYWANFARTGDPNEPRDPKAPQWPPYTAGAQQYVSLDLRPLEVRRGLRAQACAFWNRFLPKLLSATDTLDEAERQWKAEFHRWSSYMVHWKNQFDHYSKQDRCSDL
Sequence of Cytochrome P450 1A2 (Homo sapiens) (P05177 whole entry, looked up): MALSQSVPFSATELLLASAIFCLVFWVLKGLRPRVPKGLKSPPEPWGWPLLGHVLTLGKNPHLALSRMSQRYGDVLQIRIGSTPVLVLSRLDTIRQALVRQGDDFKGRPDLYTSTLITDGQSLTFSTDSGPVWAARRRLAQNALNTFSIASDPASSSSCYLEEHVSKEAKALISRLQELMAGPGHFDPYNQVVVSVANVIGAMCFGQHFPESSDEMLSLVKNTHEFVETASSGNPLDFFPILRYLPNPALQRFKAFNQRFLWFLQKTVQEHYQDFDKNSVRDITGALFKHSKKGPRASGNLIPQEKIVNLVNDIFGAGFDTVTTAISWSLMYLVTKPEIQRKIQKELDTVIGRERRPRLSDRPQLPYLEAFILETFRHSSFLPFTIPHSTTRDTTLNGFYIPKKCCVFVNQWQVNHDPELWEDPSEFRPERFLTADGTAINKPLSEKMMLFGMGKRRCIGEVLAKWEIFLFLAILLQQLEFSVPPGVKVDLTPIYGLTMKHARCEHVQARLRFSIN
Sequence of Voltage-gated inwardly rectifying potassium channel KCNH2 (Homo sapiens) (Q12809 whole entry, looked up): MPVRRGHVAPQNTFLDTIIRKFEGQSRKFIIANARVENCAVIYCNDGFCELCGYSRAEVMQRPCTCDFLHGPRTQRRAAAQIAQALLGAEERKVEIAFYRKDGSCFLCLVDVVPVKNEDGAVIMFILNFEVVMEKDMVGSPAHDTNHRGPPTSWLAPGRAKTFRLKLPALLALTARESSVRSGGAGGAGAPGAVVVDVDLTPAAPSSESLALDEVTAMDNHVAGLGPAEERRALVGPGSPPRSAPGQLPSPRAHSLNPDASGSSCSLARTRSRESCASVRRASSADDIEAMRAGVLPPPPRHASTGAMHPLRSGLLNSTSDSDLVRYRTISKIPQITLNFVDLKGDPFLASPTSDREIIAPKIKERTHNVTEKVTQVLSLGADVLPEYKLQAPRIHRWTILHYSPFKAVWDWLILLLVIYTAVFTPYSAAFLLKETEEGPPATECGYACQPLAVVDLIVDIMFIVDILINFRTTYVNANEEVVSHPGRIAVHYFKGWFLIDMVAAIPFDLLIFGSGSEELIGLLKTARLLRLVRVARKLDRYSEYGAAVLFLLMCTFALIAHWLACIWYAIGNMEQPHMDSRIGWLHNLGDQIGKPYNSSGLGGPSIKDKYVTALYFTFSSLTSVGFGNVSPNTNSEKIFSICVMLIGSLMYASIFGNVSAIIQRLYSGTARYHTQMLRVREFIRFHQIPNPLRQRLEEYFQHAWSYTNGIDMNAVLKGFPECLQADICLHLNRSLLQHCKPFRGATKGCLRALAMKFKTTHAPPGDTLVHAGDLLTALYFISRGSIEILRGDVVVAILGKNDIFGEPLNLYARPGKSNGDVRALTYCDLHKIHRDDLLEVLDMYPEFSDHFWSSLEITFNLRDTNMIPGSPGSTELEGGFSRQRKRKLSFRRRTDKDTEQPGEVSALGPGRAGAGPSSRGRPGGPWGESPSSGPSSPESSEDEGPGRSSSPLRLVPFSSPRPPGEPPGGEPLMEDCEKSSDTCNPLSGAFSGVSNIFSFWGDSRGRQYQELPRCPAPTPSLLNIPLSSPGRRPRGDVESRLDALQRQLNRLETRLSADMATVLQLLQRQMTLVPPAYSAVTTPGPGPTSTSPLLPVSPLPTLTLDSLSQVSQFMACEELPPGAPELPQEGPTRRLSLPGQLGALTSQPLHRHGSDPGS
Sequence of Nuclear receptor subfamily 1 group I member 2 (Homo sapiens) (O75469 whole entry, looked up): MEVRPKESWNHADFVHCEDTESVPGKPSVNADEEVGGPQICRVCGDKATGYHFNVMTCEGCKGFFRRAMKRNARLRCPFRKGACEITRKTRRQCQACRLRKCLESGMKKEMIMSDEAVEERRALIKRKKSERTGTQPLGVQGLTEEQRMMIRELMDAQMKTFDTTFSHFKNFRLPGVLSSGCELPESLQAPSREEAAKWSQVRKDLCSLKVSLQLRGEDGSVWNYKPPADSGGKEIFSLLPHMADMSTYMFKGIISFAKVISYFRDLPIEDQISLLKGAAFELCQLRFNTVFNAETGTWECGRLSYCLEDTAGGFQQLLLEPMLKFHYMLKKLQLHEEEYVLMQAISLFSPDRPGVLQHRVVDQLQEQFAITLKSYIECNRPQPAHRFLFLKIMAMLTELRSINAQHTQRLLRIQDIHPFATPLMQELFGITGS
Sequence of Cytochrome P450 2D6 (Homo sapiens) (P10635 whole entry, looked up): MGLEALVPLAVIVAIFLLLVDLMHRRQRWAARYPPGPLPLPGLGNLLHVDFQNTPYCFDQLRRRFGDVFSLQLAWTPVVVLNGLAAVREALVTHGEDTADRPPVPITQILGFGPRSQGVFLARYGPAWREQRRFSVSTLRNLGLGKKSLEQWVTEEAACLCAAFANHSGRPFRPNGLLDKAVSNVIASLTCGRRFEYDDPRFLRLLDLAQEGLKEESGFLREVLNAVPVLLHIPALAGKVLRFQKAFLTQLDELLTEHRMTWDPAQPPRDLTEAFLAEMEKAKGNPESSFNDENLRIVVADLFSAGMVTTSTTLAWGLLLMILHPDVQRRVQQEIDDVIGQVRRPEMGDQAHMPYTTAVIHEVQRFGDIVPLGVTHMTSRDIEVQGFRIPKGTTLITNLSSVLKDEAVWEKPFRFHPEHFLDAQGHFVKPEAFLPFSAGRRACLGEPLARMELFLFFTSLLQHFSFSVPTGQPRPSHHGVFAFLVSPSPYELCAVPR

Regarding `Cc1cccc(C)c1NC(=O)CN1CCCC1=O`, the call in [1], in [3] and in assay [5] was inactive. Further, the Potency entry in [2], in assay [4], in assay [6], in assay [7], in assay [8] and in assay [9] was “inactive” throughout. Moreover, the Potency entry in assay [10], in assay [11], in assay [12], in assay [13], in [14] and in assay [15] was “inactive” in each case. Also, the Potency result in assay [16] and in assay [17] was “inactive” throughout.
With `COS(=O)(=O)OC`, the outcome in assay [1], in [3] and in assay [5] was inactive. Besides, the Potency result in assay [2], in [4], in assay [6], in [7], in [9] and in [10] was “inactive” in each case. For the same compound, the Potency result in assay [11], in assay [12], in assay [13], in [14], in assay [15] and in [16] was “inactive” throughout. Further, in assay [17], the Potency entry was “inactive”.
In the case of `CNC(=O)O/N=C/C(C)(C)S(C)(=O)=O`, the call in assay [1], in assay [3] and in assay [5] was inactive. Further, the Potency result in [2], in assay [4], in [6], in [7], in [12] and in assay [13] was “inactive” each time. Also, the Potency entry in assay [14], in [15], in [16] and in assay [17] was “inactive” in each case.
Take `CN(C)C(=O)C(c1ccccc1)c1ccccc1`: the call in [1], in [3] and in [5] was inactive. The Potency entry in [2], in assay [4], in assay [6], in assay [9], in assay [10] and in assay [11] was “inactive” in each case. In addition, the Potency result in assay [12], in assay [15], in [16] and in assay [17] was “inactive” each time. Besides, the Potency result is “inactive and 19.3 µM (active)” in assay [7]; 70.9 µM (active) in [13]; 62.3 µM (active) in [14].
Turning to `CC(C)(C)C(=O)CCl`, the compound was classed as inactive in assay [1], in assay [3] and in assay [5]. Moreover, the Potency entry in [2], in [4], in [6], in [7], in assay [8] and in [9] was “inactive” in each case. Also, the Potency entry in [10], in assay [11], in assay [12], in assay [13], in [14] and in assay [15] was “inactive” each time. The Potency result in assay [16] and in [17] was “inactive” throughout.
Turning to `CN(C)C(=O)Nc1cccc(C(F)(F)F)c1`, the compound was called inactive in [1], in [3] and in [5]. Also, the Potency entry in assay [2], in assay [4], in assay [6], in [7], in assay [8] and in assay [9] was “inactive” in each case. In addition, the Potency entry in [10], in assay [11], in assay [12], in [13], in [14] and in assay [16] was “inactive” throughout. Further, the Potency result in assay [17] is “inactive”. Further, the Potency in assay [15] was 2.88 µM (active) and 3.99 µM (active).
As for `CCNc1nc(Cl)nc(NC(C)C)n1`, the call in assay [1], in assay [3] and in assay [5] was inactive. The Potency entry in [2], in assay [4], in assay [6], in assay [9], in assay [10] and in assay [11] was “inactive” in each case. Besides, the Potency entry in assay [12], in assay [13], in [14], in assay [16] and in [17] was “inactive” throughout. Further, the Potency is 67.8 µM (active) and 61.1 µM (active) in assay [7]; 24.9 µM (active) and 22.4 µM (active) in assay [15].
